Source: PubChem (several laboratories)
In the library only some 0.97% were active in any assay of this set; here they are far more common.
RecA splice inh: inhibitors of M. tuberculosis RecA intein splicing; cell-free RecA intein splicing, fluorescence; inhibition, % (concentration not given with the values); actives 0.75% (n = 290,000); AID 2221; in the data active = inhibition above about 30%;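 note: 0% = vehicle wells and 100% = reference inhibitor control wells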
UGM FP inh: blocks M. tuberculosis UGM enzyme. actives 0.06% (n = 320,000). inhibition, % at 10 µM. purified UGM, fluorescence polarization probe displacement. AID 504406. P9WIQ1; in the data active = inhibition above about 10%, passing the limit was not always enough
Target sequence (P9WIQ1 whole entry, looked up): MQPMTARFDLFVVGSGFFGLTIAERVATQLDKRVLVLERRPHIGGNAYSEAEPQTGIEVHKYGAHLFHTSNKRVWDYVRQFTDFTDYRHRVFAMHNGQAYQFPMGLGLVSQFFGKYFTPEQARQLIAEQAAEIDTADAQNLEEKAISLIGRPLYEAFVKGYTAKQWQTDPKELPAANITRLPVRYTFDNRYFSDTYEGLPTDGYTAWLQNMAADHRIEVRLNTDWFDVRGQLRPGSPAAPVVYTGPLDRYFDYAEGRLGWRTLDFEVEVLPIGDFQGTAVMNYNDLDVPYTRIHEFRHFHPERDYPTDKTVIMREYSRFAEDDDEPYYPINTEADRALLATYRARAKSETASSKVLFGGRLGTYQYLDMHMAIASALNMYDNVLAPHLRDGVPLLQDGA
FadD28 binding: inhibitors of Mycobacterium tuberculosis FadD28 bisubstrate binding; AID 588549; FadD28 bisubstrate probe binding, fluorescence polarization; inhibition, % at 12.5 µM; actives 0.22% (n = 360,000); in the data active = inhibition above about 8.5%, passing the limit was not always enough
Rv3671c inh: Rv3671c (M. tuberculosis) protease inhibition | P9WHR9 | inhibition, % at 5.96 µM | actives 0.048% (n = 320,000); in the data active = inhibition above about 38%;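 note: extracellular domain of Rv3671c used as enzyme; 0% = enzyme with DMSO and 100% = no enzyme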
TcdB GH inh: TcdB glycohydrolase inhibition | P18177 | TcdB glycohydrolase enzymatic assay, plate reader | inhibition, % at 9.99 µM | actives 0.24% (n = 350,000) | AID 652162; in the data active = inhibition above about 10%
Mtb BioA inh: BioA (M. tuberculosis) enzyme inhibition | actives 0.096% (n = 360,000) | AID 602481 | inhibition, % at 9.99 µM | purified M. tuberculosis BioA enzyme, plate reader; in the data active = inhibition above about 40%
GFP chromo cs: counter-screen GFP chromophore formation inhibition; shares compounds with RecA splice inh; cell-free GFP chromophore formation, fluorescence; EC50, µM; actives 83% (n = 2,100); call rule not given here
* = called active by the depositor; x = no result shown.

SMILES | RecA splice inh | UGM FP inh | FadD28 binding | Rv3671c inh | TcdB GH inh | Mtb BioA inh | GFP chromo cs
O=C1C(Cl)=C(NS(=O)(=O)c2ccc([N+](=O)[O-])cc2)C(=O)c2ccccc21 | 73.0* | 1.2 | 0.8 | 2.2 | -0.7 | x | 3.63*
CCC(=O)N1CCC2(CC1)CN(Cc1ccccn1)[C@H](CO)c1[nH]c3cc(OC)ccc3c12 | x | x | x | x | -0.4 | x | x
COC1=C(c2ccccc2)C(=O)c2ccccc2C1=O | 69.1* | 1.7 | 0.1 | -18.4 | x | x | 14.2*
O=C([C@H]1[C@H](CO)[C@H]2Cn3c(ccc(-c4ccncc4)c3=O)[C@H]2N1CCC(F)(F)F)N1CCCCC1 | x | x | x | x | -6.3 | 0.3 | x
COc1ccc(-c2ccc(C3C(C#N)=C(N)Oc4n[nH]c(C)c43)o2)cc1 (stereo unspecified) | x | -1.2 | -1.2 | -6.2 | x | 2.3 | x
CCCCCCCCNC(=O)/C(C#N)=C/c1ccccc1[N+](=O)[O-] | 42.3* | -3.8 | -0.2 | -0.7 | 0.1 | 0.1 | 11.8*
COC(=O)CCSc1cc(NCCOC(C)=O)c([N+](=O)[O-])c2nonc12 | 53.8* | -4.6 | 0.1 | -3.0 | x | x | 24.4*
COc1ccc(S(=O)(=O)N(C)C[C@@H]2Oc3ccc(NS(C)(=O)=O)cc3CC(=O)N([C@H](C)CO)C[C@H]2C)cc1 | x | x | x | x | -7.1 | -0.2 | x
CC1Cc2ccccc2N1C(=O)CSc1ccccn1 (stereo unspecified) | x | x | -0.6 | x | 2.9 | 3.4 | x
CC(=O)Nc1cccc2cc(S(=O)(=O)O)ccc12 | x | x | -2.9 | x | -0.2 | x | x
CCCCCN1N=C(C)CC1=O | 78.7* | -2.0 | -1.9 | -61.2 | 0.4 | x | 13.1*
CCOC(=O)c1c(C)oc2c1c(C=NCCC(=O)O)c(O)c1ccccc12 | 33.6* | -1.4 | 5.5 | -19.6 | -4.1 | 1.6 | 33.8*
CC=Cc1ccc2n(c1=O)C[C@H]1[C@H](CO)[C@@H](C(=O)N(C)C)N(CCC)[C@@H]21 (mixture of isomers) | x | x | x | x | -0.3 | x | x
COc1ccc2c3c(n(C)c2c1)[C@H](CO)N(C(=O)C1CCCC1)CC31CCN(Cc2cccc(F)c2)CC1 | x | x | x | x | -0.8 | x | x
O=C1C2=C(NC(=S)NC2c2ccc(Cl)cc2)NC(c2ccc(Cl)cc2)N1c1ccc(Cl)cc1 (stereo unspecified) | 36.8* | 0.0 | -4.7 | 0.3 | x | -0.7 | x
O=[N+]([O-])c1ccc(O)c2cccnc12 | x | 2.3 | -0.3 | -5.1 | 1.8 | -0.7 | x
CCCc1[nH]nc2c1C(c1ccsc1)C(C#N)=C(N)O2 (stereo unspecified) | 66.4* | -0.5 | -3.3 | 4.2 | 0.2 | x | 29.4*
Cc1ccc(C2C(C#N)=C(N)Oc3n[nH]c(-c4cccnc4)c32)o1 (stereo unspecified) | 53.0* | 1.9 | 0.3 | 7.7 | 1.0 | 1.1 | 37.9*
COc1ccc(NC(=O)N(C)C[C@H]2OCCCC[C@H](C)Oc3ccc(NC(=O)NC(C)C)cc3C(=O)N([C@@H](C)CO)C[C@H]2C)cc1 | x | x | x | x | 0.2 | 1.7 | x
Cc1ccc(SCc2[nH]nc3c2C2(CCSCC2)C(C#N)=C(N)O3)cc1 | 60.1* | 2.8 | -4.0 | -4.4 | x | x | 16.3*
COc1ccc(Cn2c(O)c(/C=N/NC(=O)c3ccccc3O)c(=O)[nH]c2=O)cc1 | 30.7* | 0.5 | 16.8* | -12.7 | 0.2 | x | >38
C[C@H](CO)N1C[C@H](C)[C@@H](CN(C)S(C)(=O)=O)Oc2ncc(C#CC3CCCC3)cc2C1=O | x | x | x | x | 1.3 | -0.8 | x
COc1cc([N+](=O)[O-])c(OC)cc1Nc1ccccc1C(=O)O | x | x | x | x | 0.1 | x | x
CCCCCn1c(CN2CCN(C(=O)c3ccco3)CC2)nc2c1c(=O)n(C)c(=O)n2C | 1.2 | 0.5 | 0.1 | -8.2 | 3.2 | 7.0 | x
CSc1nnc(NC(=O)C23CC4CC(CC(C4)C2)C3)s1 | -1.0 | -1.5 | -3.4 | -6.1 | -0.6 | -0.8 | >38
SMILES | RecA splice inh | UGM FP inh | FadD28 binding | Rv3671c inh | TcdB GH inh | Mtb BioA inh | GFP chromo cs
CC(=O)OCCCNc1cc(Sc2ccc(C)cc2)c2nonc2c1[N+](=O)[O-] | 14.6 | 3.6 | -1.1 | -3.4 | x | x | x
Cc1[nH]nc2c1C(c1cn[nH]c1-c1ccc(F)cc1)C(C#N)=C(N)O2 (stereo unspecified) | 65.1* | 0.5 | -1.0 | 5.7 | x | -0.6 | 17.5*
CCOc1cccc(C2C(C(=O)c3ccc(C)o3)=C(O)C(=O)N2Cc2ccncc2)c1 (stereo unspecified) | -0.7 | 0.8 | -0.1 | -2.1 | x | 3.5 | x
CCC(=O)N1C[C@@H](C)[C@@H](OC)CN(C)C(=O)c2ccc(NC(=O)c3cnccn3)cc2OC[C@@H]1C | x | x | x | x | 0.3 | 4.0 | x
O=[N+]([O-])c1ccc(-[n+]2c(-c3ccccc3)cc(-c3ccccc3)cc2-c2ccccc2)cc1 | 0.4 | 0.9 | 0.2 | 0.9 | 0.3 | 1.5 | x
CCOC(=O)Cc1[nH]nc2c1C(Cc1ccccc1)C(C#N)=C(N)O2 (stereo unspecified) | 28.2 | 2.1 | -2.7 | -2.0 | 0.5 | 0.1 | x
C[C@H]1CN([C@@H](C)CO)C(=O)Cc2cc(NS(=O)(=O)c3ccc(Cl)cc3)ccc2O[C@H]1CN(C)C(=O)Nc1ccccc1 | x | x | x | x | 1.2 | -2.5 | x
COc1ccc(CNc2ccc3cn[nH]c3c2)c(OC)c1OC | 45.6* | -0.1 | -2.5 | -17.5 | x | 1.7 | 1.22*
Oc1ccc(CCNc2ncnc3ccc(Cl)cc23)cc1 | 4.4 | 2.3 | -3.6 | -14.1 | 11.5* | 0.1 | x
COc1ccc(C)cc1NC(=O)C(OC(=O)c1cnccn1)c1ccccc1 (stereo unspecified) | -1.2 | -1.8 | -4.8 | -2.7 | -1.0 | 3.8 | x
c1ccc(-c2ccc(C3CCCN3)cc2)cc1 (stereo unspecified) | 89.5* | -0.2 | -2.2 | -1.1 | 2.7 | -0.7 | >38
COc1ccc(CN(C)C[C@@H]2OCCCC[C@H](C)Oc3ccc(NS(=O)(=O)c4ccc(OC)cc4)cc3C(=O)N([C@@H](C)CO)C[C@@H]2C)cc1 | x | x | x | x | x | 7.1 | x
CCOC(=O)CSc1nnc(NCC(=O)OC(C)C)c(=O)[nH]1 | 54.6* | 0.7 | 2.3 | -9.1 | x | 0.7 | 36.6*
O=C(C[C@@H]1CC[C@@H]2[C@H](COC[C@H](O)CN2Cc2ccccc2)O1)NCc1ccccc1Cl | x | x | x | x | -1.1 | -3.0 | x
O=C(C1CC1)N1C[C@H]2[C@@H](c3ccccc31)[C@H](CO)N2C(=O)c1cccc(F)c1 | x | x | x | x | x | -2.8 | x
N#CC1=C(N)Oc2n[nH]c(-c3ccccc3)c2C1c1ccncc1 (stereo unspecified) | 64.6* | 2.6 | -5.0 | 2.9 | x | 2.7 | 26.7*
O=C(NCC[C@@H]1CC[C@@H](NS(=O)(=O)c2ccccc2)[C@H](CO)O1)c1ccc2c(c1)OCO2 | x | x | x | x | -1.1 | -1.6 | x
Cc1ccc(-c2noc(-c3ccccc3C(=O)N3CCOCC3)n2)cc1 | -3.1 | 2.1 | 0.3 | -2.5 | 0.8 | -0.4 | >38
CCCCCC(=O)Cc1cc(O)cc2c1C(=O)Oc1cc(O)c(C(=O)O)c(CCCCC)c1O2 | 66.3* | 4.5 | x | -44.4 | x | x | 7.25*
